SRC3 inh: SRC3 coactivator transcriptional activity inhibitors, primary screen, cell-based, luminescence | Nuclear receptor coactivator 3 (Homo sapiens), Q9Y6Q9 | HEK293 GAL4-SRC3 luciferase reporter | inhibition, % at 3.6 µM | hit rate 0.17% among 360,000 | AID 588352, 2011;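 active = inhibition above a per-campaign cutoff, the mean of all compounds plus 3 SD, cut at about 60% in these data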;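 note: 0% = DMSO-treated cells and 100% = gossypol-treated cells at 36 µM; higher means less SRC3-driven luciferase light from the GAL4 reporter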
GalR3 antagonist: GalR3 antagonists in HEK293 cells, primary screen, cell-based, fluorescence readout. HEK293 GalR3-CNG cAMP membrane potential fluorescence; galR3 body fused to GalR1 C-terminus. inhibition, % at 3 µM. hit rate 0.44% among 360,000. AID 651719, 2012;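 active = inhibition above the screen-wide average plus 3 SD, cut at about 13% in these data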;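 note: forskolin and galanin both at EC90 stimulate the cells; cAMP rise reported by CNG channel membrane potential dye signal; 0% = forskolin plus galanin with DMSO and 100% = forskolin alone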
NR5A2 inv ag: LRH-1 (NR5A2) inverse agonists, primary screen, cell-based, luminescence, HEK293T, StAR-luciferase reporter | Nuclear receptor subfamily 5 group A member 2 (Homo sapiens), O00482 | LRH-1 transfected, 24 h | inhibition, % at 3.6 µM | hit rate 0.13% among 360,000 | AID 602396, 2012;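 active = inhibition above the mean inhibition of all tested compounds plus 3 SD, cut at about 73% in these data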;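 note: 0% = DMSO wells and 100% = reporter-only cells lacking LRH-1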
NCOA2 inhibitor: inhibition of GAL4-SRC2 driven luciferase reporter, primary screen, SRC2 inhibitor project, cell-based, luminescence. HEK293 GAL4-SRC2 luciferase reporter. inhibition, % at 9 µM. hit rate 0.17% among 370,000. AID 651957, 2012;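 active = inhibition above the mean inhibition of all tested compounds plus 3 SD, set per campaign, cut at about 52% in these data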;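 note: 0% = DMSO treated cells and 100% = cells given Gossypol at 36 µM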
Target sequence (Q15596 whole entry, looked up, the tested form may be a part): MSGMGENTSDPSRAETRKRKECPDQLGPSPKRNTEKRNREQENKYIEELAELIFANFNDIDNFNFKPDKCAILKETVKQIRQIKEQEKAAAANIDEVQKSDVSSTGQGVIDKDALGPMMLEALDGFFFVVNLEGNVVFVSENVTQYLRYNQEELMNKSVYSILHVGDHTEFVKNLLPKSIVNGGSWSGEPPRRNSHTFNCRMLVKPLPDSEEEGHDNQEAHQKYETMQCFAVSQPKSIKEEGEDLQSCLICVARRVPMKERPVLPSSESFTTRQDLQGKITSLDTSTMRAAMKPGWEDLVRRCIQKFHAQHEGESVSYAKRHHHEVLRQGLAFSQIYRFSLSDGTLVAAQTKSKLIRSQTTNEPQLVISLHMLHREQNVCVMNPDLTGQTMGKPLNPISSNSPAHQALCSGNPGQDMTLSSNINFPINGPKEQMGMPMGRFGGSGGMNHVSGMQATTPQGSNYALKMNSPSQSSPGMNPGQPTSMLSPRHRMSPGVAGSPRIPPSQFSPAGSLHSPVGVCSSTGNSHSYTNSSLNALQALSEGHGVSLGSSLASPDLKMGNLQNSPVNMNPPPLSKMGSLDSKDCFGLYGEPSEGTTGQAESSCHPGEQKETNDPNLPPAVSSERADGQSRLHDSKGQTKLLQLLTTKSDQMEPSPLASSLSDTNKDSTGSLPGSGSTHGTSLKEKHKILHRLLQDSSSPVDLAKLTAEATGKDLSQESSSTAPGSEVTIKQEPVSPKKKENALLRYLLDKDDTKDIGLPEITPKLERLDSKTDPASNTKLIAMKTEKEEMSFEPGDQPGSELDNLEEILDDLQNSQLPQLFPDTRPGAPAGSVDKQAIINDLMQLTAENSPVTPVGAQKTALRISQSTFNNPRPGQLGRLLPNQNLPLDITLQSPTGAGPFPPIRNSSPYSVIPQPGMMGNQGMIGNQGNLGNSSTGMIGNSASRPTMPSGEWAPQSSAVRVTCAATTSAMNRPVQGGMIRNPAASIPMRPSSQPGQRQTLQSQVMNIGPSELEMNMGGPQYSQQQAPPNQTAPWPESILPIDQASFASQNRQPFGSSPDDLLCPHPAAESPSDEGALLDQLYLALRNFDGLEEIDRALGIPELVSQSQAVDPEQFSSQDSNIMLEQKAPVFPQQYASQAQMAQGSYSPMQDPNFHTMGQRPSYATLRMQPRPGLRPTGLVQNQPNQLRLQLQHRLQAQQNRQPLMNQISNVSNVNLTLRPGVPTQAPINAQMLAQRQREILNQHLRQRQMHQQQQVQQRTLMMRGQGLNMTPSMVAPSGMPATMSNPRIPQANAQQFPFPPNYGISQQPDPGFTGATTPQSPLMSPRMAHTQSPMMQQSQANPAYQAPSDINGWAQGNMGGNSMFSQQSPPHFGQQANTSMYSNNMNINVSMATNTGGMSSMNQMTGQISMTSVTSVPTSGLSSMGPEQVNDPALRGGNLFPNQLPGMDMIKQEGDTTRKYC
SRC1 inh: SRC1 coactivator transcriptional activity inhibitors, primary screen, cell-based, luminescence | Nuclear receptor coactivator 1 (Homo sapiens), Q15788 | HEK293 GAL4-SRC1 luciferase reporter | inhibition, % at 3.6 µM | hit rate 0.12% among 360,000;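 active = inhibition above the campaign mean plus 3 SD, with each screening campaign given its own cutoff, cut at about 60% in these data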;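 note: 0% = DMSO treated cells and 100% = gossypol at 36 µM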
COUP-TFII inh: NR2F2 transcriptional activity inhibitors, primary screen, cell-based, luciferase reporter, HEK293T, luminescence. inhibition, % at 8.6 µM. COUP transcription factor 2 (Homo sapiens), P24468. hit rate 0.7% among 370,000. HEK293T NGFI-A luciferase reporter;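 active = inhibition above a per-plate cutoff, mean inhibition of test wells between control levels plus 3 SD, cut at about 38% in these data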;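 note: cells cotransfected with COUP-TFII expression vector driving the NGFI-A reporter; 0% = median of COUP-TF2 test wells and 100% = reporter-only cells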
GalR3 conf: GalR3 antagonist hit confirmation, cell-based, fluorescence, triplicate; inhibition, % at 3 µM; HEK293 GalR3 CNG cAMP biosensor, membrane potential fluorescence; galR3 fused to GalR1 carboxy tail; challenged with forskolin and galanin at EC90; hit rate 59% among 1,600; shares compounds with GalR3 antagonist; AID 652245, 2013;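 active = inhibition above the primary screen's cutoff, the mean inhibition of all screened compounds plus 3 SD, cut at about 13% in these data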;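 note: 0% = forskolin plus galanin and 100% = forskolin alone with DMSO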
HEK-CNG parental: nonspecific cAMP agonists in parental HEK-CNG cells, counter-screen for GalR3 antagonist project, cell-based, fluorescence, high throughput; shares compounds with GalR3 antagonist; HEK293-CNG parental cells, cAMP membrane potential fluorescence; normalised: DMSO wells 0%, forskolin wells 100%; activation, % at 3 µM; hit rate 10% among 1,600; AID 652268, 2013; in the data active = activation above about 1.3%
Active calls of the source: *. An excerpt weighted towards active compounds, which were near 1.1% of everything screened.

O=C1C2=C(NC(=S)NC2c2ccc(Cl)cc2)NC(c2ccc(Cl)cc2)N1c1ccc(Cl)cc1 (stereo not drawn) was read as SRC3 inh -14, GalR3 antagonist -2, NR5A2 inv ag -9, NCOA2 inhibitor 20, SRC1 inh 4 and COUP-TFII inh 23.
`CC1CC(C)CN(C(=O)CSCC(=O)O)C1` (stereo not drawn) gave SRC3 inh 5, GalR3 antagonist 13*, NR5A2 inv ag -4, NCOA2 inhibitor -1, SRC1 inh 6, COUP-TFII inh -8, GalR3 conf -2 and HEK-CNG parental 0.
For Cc1cc2n(n1)C(c1ccccc1)CC(c1ccc(Br)cc1)=N2 (stereo not drawn) the results were SRC3 inh -22, NR5A2 inv ag -59 and SRC1 inh -28.
`Cc1cccc(NC(=O)C2CCN(S(=O)(=O)c3cccc4nsnc34)CC2)n1` gave SRC3 inh 8, GalR3 antagonist -2, NR5A2 inv ag -2, NCOA2 inhibitor 12, SRC1 inh 6 and COUP-TFII inh 19.
Screening CC(C)CC1NC(=O)N(Cc2nc3ccccc3s2)C1=O (stereo not drawn) returned SRC3 inh -18, GalR3 antagonist 19*, NR5A2 inv ag 13, NCOA2 inhibitor 3, SRC1 inh -14, COUP-TFII inh -17, GalR3 conf -1 and HEK-CNG parental 0.
O=C(CNC(=O)c1ccc(F)cc1)Nc1ccccc1C(F)(F)F was read as SRC3 inh -3, GalR3 antagonist 14*, NR5A2 inv ag -1, NCOA2 inhibitor -1, SRC1 inh -17, COUP-TFII inh -16, GalR3 conf -3 and HEK-CNG parental 0.
Screening Nc1ncnc2c1ncn2[C@@H]1O[C@H](C(=O)N[C@H]2c3ccccc3C[C@H]2O)[C@@H](O)[C@H]1O returned SRC3 inh 3, GalR3 antagonist 20*, NR5A2 inv ag -7, NCOA2 inhibitor -25, SRC1 inh -5, COUP-TFII inh -18, GalR3 conf 31* and HEK-CNG parental 1.3*.
For CN1CC(=O)N(CC(=O)Nc2ccc3c(c2)CCC3)C1=O the results were SRC3 inh -2, GalR3 antagonist 24*, NR5A2 inv ag 12, NCOA2 inhibitor 1, SRC1 inh -2, COUP-TFII inh -18, GalR3 conf 4 and HEK-CNG parental 0.
Screening CCOc1ccccc1C1NC(=O)c2ccccc2N1 (stereo not drawn) returned SRC3 inh -17, GalR3 antagonist 13*, NR5A2 inv ag -5, NCOA2 inhibitor -12, SRC1 inh -28, COUP-TFII inh -33, GalR3 conf 13* and HEK-CNG parental 1.4*.
For O=[N+]([O-])c1cccc(NC(=S)Nc2nc(-c3ccccc3Cl)cs2)c1 the results were SRC3 inh -5, GalR3 antagonist -3, NR5A2 inv ag -2, NCOA2 inhibitor -11, SRC1 inh -27 and COUP-TFII inh -8.
Cc1[nH]c(=O)[nH]c(=O)c1/C=N/NC(=O)[C@H](CC(C)C)NC(=O)OC(C)(C)C was read as SRC3 inh -13, GalR3 antagonist 0, NR5A2 inv ag 1, NCOA2 inhibitor 10, SRC1 inh -129 and COUP-TFII inh 20.
O=C(Cn1nc(-c2ccc(N3CCOCC3)c([N+](=O)[O-])c2)c2ccccc2c1=O)N1CCCCC1 was read as SRC3 inh -16, GalR3 antagonist 15*, NR5A2 inv ag 10, NCOA2 inhibitor -14, SRC1 inh 0, COUP-TFII inh 12, GalR3 conf 60* and HEK-CNG parental 0.
For CCOC(=O)Cc1csc(NC(=O)/C=C/c2ccc(Br)o2)n1 the results were SRC3 inh -11, GalR3 antagonist 1, NR5A2 inv ag -18, NCOA2 inhibitor 10, SRC1 inh -12 and COUP-TFII inh 28.
`CC1CN(C)C(C)C/C1=N/Oc1ccccc1[N+](=O)[O-]` (stereo not drawn) gave SRC3 inh 12, GalR3 antagonist 13*, NR5A2 inv ag 8, NCOA2 inhibitor -6, SRC1 inh 4, COUP-TFII inh 4, GalR3 conf 3 and HEK-CNG parental 0.
`Cc1ccc([N+](=O)[O-])cc1S(=O)(=O)N1CCCC1` gave SRC3 inh 2, NR5A2 inv ag 9, NCOA2 inhibitor -17, SRC1 inh 6, COUP-TFII inh -18, GalR3 conf 0 and HEK-CNG parental 0.
Cc1cc(C(=O)COc2ccc(Cl)cc2Br)c(C)n1C was read as SRC3 inh -1, GalR3 antagonist -4, NR5A2 inv ag -47, NCOA2 inhibitor -31, SRC1 inh 4 and COUP-TFII inh 1.
`COc1cc(/C=N/NC(=O)CCN2CCN(C)CC2)cc2c1OCO2` gave SRC3 inh 7, GalR3 antagonist -5, NR5A2 inv ag 2, NCOA2 inhibitor 6, SRC1 inh -19 and COUP-TFII inh 13.
Screening Cc1cc(C)nc(SCc2ccc(C(=O)NNC(=O)Nc3cccc(Cl)c3)cc2)n1 returned SRC3 inh 18, GalR3 antagonist -1, NR5A2 inv ag 12, NCOA2 inhibitor 0, SRC1 inh 3 and COUP-TFII inh 4.
For O=C1c2cc([N+](=O)[O-])cc3cc([N+](=O)[O-])cc(c23)C(=O)N1c1ccccn1 the results were SRC3 inh 3, NR5A2 inv ag 18, NCOA2 inhibitor 9, SRC1 inh -6, COUP-TFII inh 4, GalR3 conf -2 and HEK-CNG parental 1.
CC(C)(C)c1ccc(-c2csc(NC(=O)CN3C(=O)NC4(CCCCC4)C3=O)n2)cc1 was read as SRC3 inh 1, GalR3 antagonist -1, NR5A2 inv ag -42, NCOA2 inhibitor -10, SRC1 inh -11 and COUP-TFII inh 1.
`O=C(Nc1ccc(Cl)cc1)c1cccc(N2C(=O)C3C4CCC(C4)C3C2=O)c1` (stereo not drawn) gave SRC3 inh 12, GalR3 antagonist 92*, NR5A2 inv ag -26, NCOA2 inhibitor -14, SRC1 inh -15, COUP-TFII inh 8, GalR3 conf -1 and HEK-CNG parental 0.

Assay outcomes: PubChem BioAssay, The Scripps Research Institute Molecular Screening Center
